Results on 30 compounds are retold here after PubChem BioAssay AID1852 (Sanford-Burnham Center for Chemical Genomics, 2009).

SMILES strings stand for the structures. The campaign covered roughly 2,500 compounds. About 1,100 (44%) were called active.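 How the source made its calls: active means inhibition above 50% at 4 µM in the single-point screen; inactive means inhibition of 50% or less.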 The set was probably picked from earlier hits. This is one part of the list.

This assay is described as follows: TNF-a-driven NF-kB reporter inhibitors, primary screen, selectivity assay for NOD1/NOD2 signaling inhibitor project, cell-based, HEK293T NF-kB-Luc, luminescence (AID 1852). Particulars: TNF-a induced, 14 h, at 4 µM, hits give high values.
In the case of `O=C1CSc2ccc(C(=O)Nc3cccc(S(=O)(=O)Nc4ccc(Br)cc4)c3)cc2N1`, the inhibition – broadly, the relative decrease from the control value, in per cent – was 63.4% (active).

Take `CCOC(=O)c1sc(NC(=O)CSc2n[nH]c(-c3ccccc3)n2)c(C#N)c1C`: the inhibition is 38.1% (inactive).

`O=C(/C=C/c1ccc2c(c1)OCO2)Nc1nc(-c2ccccc2)cs1`: the inhibition is 103% (active).

Take `CCSc1nnc(Cc2cc(=O)[nH]c(=O)[nH]2)n1-c1cc(C)ccc1C`: the inhibition is 16.9% (inactive).

Regarding `O=C(CN1CCN(Cc2ccccc2)CC1)N1N=CCC1c1ccccc1` (stereo not given), the inhibition was 21.7% (inactive).

Turning to `CC(=O)c1ccc(NC(=O)c2noc3c2CCC3)cc1`, the inhibition was 35.4% (inactive).

For the compound `O=C(CN(Cc1ccc(Cl)cc1)C(=O)CNS(=O)(=O)c1ccc(F)cc1)NCC1CCCO1` (stereo not given), the inhibition was 38.4% (inactive).

Regarding `CCN(Cc1ccccc1)S(=O)(=O)c1ccc(C(=O)Nc2nnc(C3CC3)o2)cc1`, the inhibition is 92.7% (active).

As for `O=C(NCCc1ccccc1F)c1ccc2c(c1)OCCO2`, the inhibition was 80.8% (active).

As for `Oc1c(CN2CCN(c3ccc(F)cc3)CC2)cc(Cl)c2cccnc12`, the inhibition was 17.1% (inactive).

As for `CCc1ccc(S(=O)(=O)/N=C2\C=C(Nc3ccc(C(=O)O)cc3)C(=O)c3ccccc32)cc1`, the inhibition was 49.3% (inactive).

Take `COc1ccc(-c2c[n+]3c(n2-c2ccc(C)cc2)CCCCC3)cc1`: the inhibition was 50.3% (active).

Take `Cc1scc(C(=O)N/N=C/c2ccc([N+](=O)[O-])o2)c1C`: the inhibition is 72% (active).

As to `O=C(CCl)Nc1ccccc1Sc1ccc(Cl)cc1`, the inhibition was 33.5% (inactive).

On to `CC(C)(C)c1ccc(-n2ncc3c2CCCC3NC(=O)C2(C(N)=O)CC2)cc1` (stereo not given), for which the inhibition was 61.3% (active).

Turning to `O=C(Nc1ccc2oc(-c3cccnc3)nc2c1)c1ccc([N+](=O)[O-])o1`, the inhibition is 43.1% (inactive).

For the compound `Fc1ccc(NC(=S)N2CCCN(c3ccc(C(F)(F)F)cn3)CC2)c(F)c1`, the inhibition was 55.6% (active).

For `Cc1ccc(NC(=O)c2ccc(S(=O)(=O)NCC3CCCO3)cc2)cc1C` (stereo not given), the inhibition is 4.7% (inactive).

Consider `CC(=O)Cn1ncc(Br)c(Br)c1=O`, for which the inhibition is 95% (active).

`Cc1ccc(NC(=O)COc2ccc(/C=C3/SC(=Nc4ccccc4)N(Cc4cccnc4)C3=O)cc2)cc1`: the inhibition was 14.5% (inactive).

Regarding `Cc1nc2ccc(NS(=O)(=O)c3ccc4c(c3)OCCO4)cc2s1`, the inhibition is 72.1% (active).

With `Cc1ccc(-c2nc(NC(=O)c3nn(C)cc3[N+](=O)[O-])sc2C)cc1C`, the inhibition is 33.4% (inactive).

For the compound `O=C(Nc1nc(-c2ccccn2)cs1)c1cc(Cl)ccc1[N+](=O)[O-]`, the inhibition was 105% (active).

For `CC(C)(C)OC(=O)CNC(=O)c1[nH]cnc1C(=O)NC1CCN(C(=O)OC(C)(C)C)CC1`, the inhibition is -15.2% (inactive).

On to `O=C1NC(=O)/C(=C\c2ccccc2Oc2ccc(F)c(F)c2)S1`, for which the inhibition was 55.7% (active).

As for `O=S(=O)(c1ccc2c(c1)OCCO2)N1CCN(c2ncnc3sccc23)CC1`, the inhibition was 53.4% (active).

On to `COc1ccccc1Nc1nc(N)nc(CCl)n1`, for which the inhibition was 28% (inactive).

Turning to `Cc1ncoc1C(=O)NC1CCCc2c1cnn2-c1ccc(C(C)(C)C)cc1` (stereo not given), the inhibition was 74.7% (active).

`CC(/C=C/c1ccccc1)=N/NC(=O)c1cc([N+](=O)[O-])cc([N+](=O)[O-])c1`: the inhibition is 102% (active).

With `COc1cccc(N2CCN(c3ncnc4c3cnn4-c3ccc(C)cc3C)CC2)c1`, the inhibition is 102% (active).
